Compound activity from PubChem BioAssay.
Pf growth 48h – P. falciparum growth inhibition at 48 hours (one generation); P. falciparum luciferase growth in erythrocytes, 48 h; Potency, µM (series often up to 28.7 µM), without a hit: at the highest dose activity change, negative = inhibition, actives largely listed as inhibitors; 310,000 tested, 5.9% active; AID 504832; further: on the % scale 0 is the no-effect control and ±100 the full control effect
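Luciferase-expressing P. falciparum in infected erythrocytes (2% hematocrit, 0.1% parasitemia final) in RPMI 1640/0.5% Albumax were exposed to compound for 48 hours at 37 C, 5% CO2; growth read as luminescence.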
AmpC inh detg – AmpC beta-lactamase inhibition with detergent present; Potency, µM (titrated, usually from 114 µM), for inactives: at the top dose activity change, negative = inhibition, most hits filed as inhibitors; AmpC hydrolysis of nitrocefin, absorbance 480 nm, 0.01% Triton; P00811; 370,000 tested, 0.041% active; AID 485294;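 further: 0% = no-compound wells and -100% = no-enzyme wells; nearly all actives have a fitted effect of over 25% in size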
Target sequence (P00811 whole entry, looked up): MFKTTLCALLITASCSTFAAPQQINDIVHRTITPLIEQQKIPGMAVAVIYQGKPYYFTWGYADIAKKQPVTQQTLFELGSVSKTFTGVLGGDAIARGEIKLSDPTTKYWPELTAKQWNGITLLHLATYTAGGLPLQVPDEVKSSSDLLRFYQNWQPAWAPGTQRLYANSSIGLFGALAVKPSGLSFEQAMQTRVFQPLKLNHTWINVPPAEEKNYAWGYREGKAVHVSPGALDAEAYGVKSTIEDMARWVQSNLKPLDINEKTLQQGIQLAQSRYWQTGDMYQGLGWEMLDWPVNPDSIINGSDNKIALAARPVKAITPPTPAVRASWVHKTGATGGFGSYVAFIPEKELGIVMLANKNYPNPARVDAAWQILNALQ
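20 mM phosphate pH 7.0 + 0.01% (detergent screen) or 0.0001% Triton X-100; 5.3 nM AmpC reagent; cpd preinc 15 min RT; nitrocefin (800 uM stock) to start; A480 q20 s × 4 min; Activity was normalised to no-enzyme and no-compound control wells.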
Sm TGR block – S. mansoni TGR enzyme inhibition | AID 485364 | 360,000 tested, 3% active | purified TGR, DTNB reduction, TNB absorbance 405 nm | Potency, µM (highest dose often 114 µM), without a hit: at the top dose activity change, negative = inhibition, actives largely listed as inhibitors | Q962Y6; further: on the % scale 0 is the no-effect control and ±100 the full control effect; nearly all actives have a fitted effect of over 60% in size
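First, TGR (20 nM dispensed) and NADPH were mixed with compound. Second, a 15 min room-temperature incubation followed. Third, further NADPH and then DTNB were added to start the reaction. Finally, TNB absorbance was monitored kinetically.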
SARS PLP yeast – blocks SARS-CoV papain-like protease in a yeast assay; S. cerevisiae expressing SARS-CoV PLpro, growth rescue; Potency, µM (highest dose often 32.9 µM), inactives show at the highest dose activity, positive = growth rescue, actives largely listed as activators; 330,000 tested, 0.19% active; AID 485353; calls by dose curve; further: 0% is about no effect; nearly all actives have a fitted effect of over 55% in size
AmpC no deterg – AmpC beta-lactamase inhibition without detergent; P00811; AmpC nitrocefin hydrolysis, absorbance 480 nm, 0.0001% Triton; Potency, µM (series often up to 57.1 µM), inactives show at the top dose activity change, negative = inhibition, actives largely listed as inhibitors; 330,000 tested, 0.52% active; AID 485341;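 further: plate controls were no compound for no effect and no enzyme for full effect; nearly all actives have a fitted effect of over 20% in size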
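AmpC (5.3 nM in the dispensed reagent) in 20 mM phosphate pH 7.0 with 0.01% (detergent screen) or 0.0001% Triton X-100 was preincubated with compounds for 15 min at room temperature. Nitrocefin was then added from an 800 uM solution, and hydrolysis was followed at 480 nm.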
Pf growth 96h – P. falciparum growth inhibition at 96 hour, primary screen for plastid delayed-death inhibitors; AID 504834; 320,000 tested, 6.9% active; Potency, µM (titrated, usually from 28.7 µM), for inactives: at the top dose activity change, negative = inhibition, hits mostly inhibitors; P. falciparum luciferase reporter growth, 96 h; further: on the % scale 0 is the no-effect control and ±100 the full control effect
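P. falciparum expressing integrated firefly luciferase, in erythrocytes at 2% hematocrit, 0.05% parasitemia, incubated with compounds 96 h at 37 C, 5% CO2. Growth inhibition read as loss of luminescence; two-generation exposure targets delayed-death apicoplast inhibitors.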
Numbers without * were called inactive; i = inactive; ? = inconclusive; . = not tested or not shown. Most compounds without a hit are left out; they make up all but 12% or so of the library. Unless noted, the call rests on the fitted dose curve; in most records, active means well fitted curve in the direction sought with a large enough effect; inconclusive means small, poorly fitted or top-dose-only effect, or another doubt; inactive means no such curve, though single readings can be large; an effect the other way counts as inactive or inconclusive. Potency means the concentration at half of the fitted maximal effect.

SMILES	Pf growth 48h	AmpC inh detg	Sm TGR block	SARS PLP yeast	AmpC no deterg	Pf growth 96h
COc1cc2[nH]c(=O)n(CCCC(=O)N3CCN(c4cccc(C(F)(F)F)c4)CC3)c(=O)c2cc1OC	.	3.2%	6.7%	.	.	.
O=c1c2sccc2n(Cc2cc(=O)n3cc(Cl)ccc3n2)c(=O)n1-c1ccccc1	.	16.0%	16.4%	.	.	.
COc1ccc(OC)c(CCNC(=O)CC2Oc3ccc(C)cc3NC2=O)c1 (stereo not drawn)	.	-15.2%	90.1%	-3.4%	-6.0%	10.4µM*
CCc1ccc(NC(=O)NCCc2c(C)nn(C)c2C)cc1	.	16.8%	3.5%	.	.	.
CCCc1nc2ccc(NC(=O)c3ccco3)cc2c(=O)n1Cc1ccccc1Cl	2.33µM*	-10.1%	-10.9%	13.7%	19.3%	-0.4%
CCCCNC(=O)C1CC(=O)N(CCc2ccccc2)C1 (stereo not drawn)	9.5%	7.4%	3.1%	-1.1%	-10.9%	-15.1%
C/C=C(\C)C(=O)OC1c2c(ccc3ccc(=O)oc23)OC(C)(C)C1OC(C)=O (stereo not drawn)	8.28µM*	1.5%	-25.2%	-4.1%	17.6%	?
CC(=O)NN1C(=O)c2ccccc2NC1c1ccc([N+](=O)[O-])o1 (stereo not drawn)	-1.3%	-9.1%	39.8µM*	-1.9%	-27.4%	25.3%
CC(=O)O[C@@H]1[C@H](OC(=O)CC(C)C)c2c(ccc3ccc(=O)oc23)OC1(C)C	-14.7%	-19.3%	-11.2%	-15.1%	48.8%	?
c1coc(CNc2nc3nonc3nc2NCc2ccco2)c1	1.5%	2.4%	50.1µM*	-2.5%	-58.0%	i
Cc1ccc(-c2cccc(C3CC=CC4C3C(=O)N(Cc3ccccc3)C4c3ccc(C(F)(F)F)cc3)c2)cc1 (stereo not drawn)	?	-9.2%	-6.5%	-3.1%	-30.3%	?
CCOc1ccc(S(=O)(=O)NCc2ccccn2)c(C)c1C	?	-9.5%	10.7%	10.6%	136.7%	10.4µM*
Cc1n[nH]c(=S)c2nn(-c3cccc(Cl)c3)c(C)c12	3.1%	-6.0%	79.4µM*	3.8%	-10.6%	-2.4%
Cc1ccc(C(=O)OC(C(=O)Nc2ccc(Cl)cc2C(F)(F)F)c2ccccc2)cc1 (stereo not drawn)	?	-2.4%	-7.9%	-10.5%	-36.9%	-19.5%
O=C(N/N=C/c1ccc([N+](=O)[O-])o1)c1ccncc1	1.85µM*	6.5%	?	2.8%	-10.2%	6.57µM*
CSCCC(NC(=O)c1ccccc1Cl)C(=O)NCC(c1ccco1)N1CCCCC1 (stereo not drawn)	14.7µM*	0.0%	-1.0%	-0.2%	-7.3%	7.38µM*
CCCCN(Cc1nc2ccccc2c(=O)[nH]1)C(=O)COc1ccc(F)cc1Cl	2.62µM*	-12.6%	-2.0%	0.3%	-37.0%	3.7µM*
COc1cccc(Oc2ccc(S(=O)(=O)N3CCCC3)cc2[N+](=O)[O-])c1	10.4µM*	-2.1%	-2.2%	6.9%	5.7%	?
COC(=O)CCCn1nc(NC(=O)c2ccco2)cc1C	33.9%	-14.0%	-12.2%	0.1%	-0.6%	4.2%
Cc1nn(-c2ccccc2)c(C)c1/C=N/NC(=O)c1ccccc1O	3.7µM*	-10.1%	3.5%	-6.0%	?	6.57µM*
Cc1cccc(CC(=O)NCCN2CCCCC2)c1	-16.9%	-0.4%	?	2.6%	-13.6%	?
Cc1nn(C)cc1NC(=O)CC12CC3CC(CC(C3)C1)C2	6.9%	-8.7%	-9.9%	-6.6%	-4.1%	31.5%
CNC(=S)NC1CC2CCC(C1)N2Cc1ccccc1 (stereo not drawn)	8.2%	-14.2%	0.0%	3.8%	-15.9%	173.8%
CCOc1ccc(NS(=O)(=O)c2ccc3ncsc3c2)cc1	-4.9%	-4.8%	0.2%	-0.4%	-1.4%	3.7µM*
Cc1cc(C2=CC(=O)C[C@H](c3ccc4c(c3)OCO4)C2)ccc1F	11.3%	-1.5%	1.5%	9.1%	-19.7%	?
SMILES	Pf growth 48h	AmpC inh detg	Sm TGR block	SARS PLP yeast	AmpC no deterg	Pf growth 96h
CCc1ccc(NC(=S)/N=C(\N)Nc2nc(C)c3cc(CC)ccc3n2)cc1	?	-6.6%	7.4%	0.0%	-43.5%	?
O=C(C1CCCN(S(=O)(=O)c2cccc3cccnc23)C1)N1CCN(c2ccccc2F)CC1 (stereo not drawn)	.	-17.0%	9.0%	9.6%	38.8%	14.7µM*
COc1ccc(OC)c(C(c2nnnn2CCc2ccccc2)N2CCN(c3ccccc3)CC2)c1 (stereo not drawn)	9.28µM*	?	-1.1%	1.0%	20.5%	.
COc1cc2c(cc1OC)CN(Cc1cc(OC)c3c(c1)OCO3)CC2	?	0.7%	10.2%	0.1%	10.5%	?
Cc1cccc(NC(=O)C(NS(=O)(=O)c2ccc3c(c2)oc(=O)n3C)C(C)C)c1 (stereo not drawn)	.	-9.3%	0.0%	.	.	.
Cn1c(N2CCOCC2)c(/C=N/OC(=O)c2ccc(F)cc2)c2ccccc21	1.31µM*	6.3%	3.2%	1.4%	-15.0%	1.04µM*
COc1cc(C(C[N+](=O)[O-])c2c(N)n(C)c(=O)n(C)c2=O)ccc1O (stereo not drawn)	0.0%	6.5%	-31.4%	-18.5%	-18.2%	-18.9%
COc1ccc(CCN2CCCC(CN(C)Cc3cc(OC)ccc3OC)C2)cc1 (stereo not drawn)	?	-8.7%	7.8%	-0.8%	5.9%	14.7µM*
CCOCCc1nn2c(=O)cc(COC(=O)c3ccccc3NC(=O)C3CCCCC3)nc2s1	.	10.2%	2.2%	.	.	.
CCN(CC)S(=O)(=O)c1cccc(C(=O)N/N=C/c2ccccc2OCC(=O)O)c1	?	-7.3%	8.7%	0.3%	-28.4%	11.8%
Cc1ccc(S(=O)(=O)N2CCC(C(=O)OCC(=O)N3CCCCC3C)CC2)cc1C (stereo not drawn)	24.5%	?	-15.3%	-1.7%	?	33.4%
COc1ccc(OC)c(-n2c(=S)[nH]c3cc(C(=O)N(C)Cc4ccccc4)ccc3c2=O)c1	?	-4.8%	1.2%	1.0%	-12.0%	9.28µM*
Cc1nn(-c2ccccc2)c(C)c1/C=N/NC(=O)c1cc(O)cc(O)c1	?	0.7%	-21.5%	?	-42.5%	?
